High-throughput results (PubChem)
TSHR antagonist = antagonists of human thyroid stimulating hormone receptor; P16473; TSHR-expressing cells, TSH-stimulated cAMP HTRF, 2 h; active compounds read low; activity change, negative = inhibition, % at 11.5 µM; hit rate 0.2% among 330,000; AID 504810;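 active = activity change below a set negative limit, meaning inhibition stronger than a set level, cut at about -70% in these data; inconclusive = activity change between two set negative limits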
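Competitive HTRF cAMP read-out (cryptate anti-cAMP antibody, cAMP-d2; 30 min, room temperature) in freshly harvested TSHR cells. Compounds added before TSH at EC80 (4nM final), followed by 2 hours' incubation at 37 deg C.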
Vif-A3F inh = blocks the Vif interaction with APOBEC3F. AID 602313. HeLa A3F-eYFP + Vif (tagged APOBEC3F with the HIV-1 protein that degrades it), YFP fluorescence increase. Potency, µM (top dose mostly 46.1 µM). hit rate 0.2% among 390,000; also: nearly all actives have a fitted effect of over 65% in size
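HeLa cells stably expressing Vif plus C-terminally eYFP-tagged A3F were seeded, incubated overnight at 37 deg C, dosed with compound, incubated overnight again at 37 deg C. Yellow fluorescence (Ex 488/Em 500-530) reported blocked Vif-mediated A3F-eYFP degradation.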
VDR inhibitor = inhibitors of human vitamin D receptor | hit rate 0.93% among 400,000 | VDR-SRC2-3 peptide fluorescence polarization, 2 h | Potency, µM, hits mostly inhibitors | P11473
Target sequence (P11473 whole entry, looked up): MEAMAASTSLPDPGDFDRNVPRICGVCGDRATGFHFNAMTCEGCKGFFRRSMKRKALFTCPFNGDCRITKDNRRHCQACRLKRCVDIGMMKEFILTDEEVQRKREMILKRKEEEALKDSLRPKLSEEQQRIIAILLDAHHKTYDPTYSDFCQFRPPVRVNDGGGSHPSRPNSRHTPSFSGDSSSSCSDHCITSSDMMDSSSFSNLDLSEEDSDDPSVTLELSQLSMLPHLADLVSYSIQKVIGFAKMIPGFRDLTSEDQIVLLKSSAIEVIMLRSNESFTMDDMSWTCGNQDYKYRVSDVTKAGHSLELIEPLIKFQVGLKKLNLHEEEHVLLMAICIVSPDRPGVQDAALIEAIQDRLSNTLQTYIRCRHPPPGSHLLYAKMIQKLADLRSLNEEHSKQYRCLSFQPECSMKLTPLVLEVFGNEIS
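FP read-out; VDR + SRC2-3 coactivator peptide; 23 nl compound by pintool; 2 h RT incubation; reagents held at 4 deg C, protected from light.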
Vif-APOBEC3G blk = inhibitors of Vif-APOBEC3G interaction; HeLa A3G-eYFP + Vif (tagged APOBEC3G with the HIV-1 protein that degrades it), YFP fluorescence, overnight; Potency, µM (highest dose often 46.1 µM), most hits filed as inhibitors; hit rate 0.076% among 410,000; also: nearly all actives have a fitted effect of over 60% in size
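HeLa cells stably expressing Vif and C-terminally eYFP-tagged A3G, seeded overnight at 37 deg C, then exposed to compound by pintool overnight at 37 deg C. Rise in yellow fluorescence (Ex 488/Em 500-530, Acumen) marks blocked Vif-driven A3G degradation.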
PLK1 PBD inh = PLK1 (human) polo-box domain binding inhibition | Plk1 PBD binding of FITC phosphopeptide, fluorescence polarization | Potency, µM, hits mostly inhibitors | hit rate 2.8% among 360,000 | AID 720504; also: series mostly up to about 57 µM; nearly all actives have a fitted effect of over 65% in size
Of the large screens only hits and unclear results are named; the others gave an inactive call. A selection: hits, their analogues and other compounds. The true share with any hit is near 3.1%. Unless noted, calls follow the shape of the dose curve; as a rule, active = well fitted curve in the direction sought with a large enough effect; inconclusive = small, poorly fitted or top-dose-only effect, or another doubt; inactive = no such curve, though single readings can be large; an effect the other way counts as inactive or inconclusive.

CC(C)C[C@H](NC(=O)[C@@H]1CCCN1C(=O)[C@H](CO)NC(=O)[C@H](Cc1ccccc1)NC(=O)CNC(=O)[C@@H]1CCCN1C(=O)[C@@H]1CCCN1C(=O)[C@@H](N)CCCN=C(N)N)C(=O)O	none (no result: TSHR antagonist, Vif-A3F inh, Vif-APOBEC3G blk, PLK1 PBD inh)
N#CC1=C2SCN(Cc3ccco3)CN2C(=O)CC1c1cccc2ccccc12 (stereo not given)	VDR inhibitor inconclusive, PLK1 PBD inh 24µM
COc1ccc(C(C)(C)C)cc1NC(=O)COC(=O)c1ccc([N+](=O)[O-])o1	PLK1 PBD inh 29.9µM
COCCCNCCCCOc1ccc(Br)cc1C	none
CC(=O)c1ccc(NC(=O)Cn2cnc(S(=O)(=O)N3CCC(C)CC3)c2)cc1	PLK1 PBD inh 30µM
COC(CN(C)C(=O)C1CCC(CNS(=O)(=O)c2ccc(C)cc2)CC1)OC (stereo not given)	PLK1 PBD inh 21µM
COc1cc2c(cc1OC)C1=CC(=O)C(=O)N1C(C)(C)C2	Vif-A3F inh inconclusive, Vif-APOBEC3G blk 7.1µM
CNc1c(Cl)cc(C=O)cc1Cl	none (no result: TSHR antagonist, Vif-A3F inh, VDR inhibitor, PLK1 PBD inh)
Cc1c(-c2nsc(NC(=O)c3cccs3)n2)nnn1-c1ccc(F)cc1	none (no result: TSHR antagonist, PLK1 PBD inh)
Cn1c(=O)c2ccccc2n2c(=S)[nH]nc12	none
CC(C)c1ccc(Nc2nnc(SCC(=O)Nc3ncc(S(=O)(=O)c4ccc([N+](=O)[O-])cc4)s3)s2)cc1	PLK1 PBD inh 42µM
CCNc1nc(NCC)n2c(SCC(=O)Nc3ccc(NC(C)=O)cc3)nnc2n1	none
CNc1nc(N/N=C/c2ccc([N+](=O)[O-])cc2)nc(Nc2ccccc2)n1	VDR inhibitor inconclusive, PLK1 PBD inh 26.7µM
O=C(Nc1nc2ccc(F)cc2s1)c1nc(S(=O)(=O)Cc2ccccc2F)ncc1Cl	VDR inhibitor inconclusive (no result: TSHR antagonist, PLK1 PBD inh)
Brc1nc(Br)n(Cc2ccccc2)n1	none
COc1cccc(N=C2NC(=O)/C(=C/c3cc([N+](=O)[O-])ccc3O)S2)c1	Vif-A3F inh 25µM, Vif-APOBEC3G blk inconclusive
C=CCN(c1ccc(C(=O)Nc2ccc(NC(C)=O)cc2)cc1)S(C)(=O)=O	VDR inhibitor 35µM, PLK1 PBD inh 21µM
CC(C)CCn1c(=O)c2cccnc2n(CC(=O)Nc2ccccc2)c1=O	none (no result: TSHR antagonist, PLK1 PBD inh)
COc1cc2c(NC3CCN(C)CC3)nc(N3CCCCC3)nc2cc1OCCCN(C)C	none (no result: TSHR antagonist, Vif-A3F inh, VDR inhibitor, PLK1 PBD inh)
COc1ccc(CCNS(=O)(=O)c2cccc(C(=O)O)c2)cc1OC	PLK1 PBD inh 3.36µM
COC(C)(C)CCCC(C)C/C=C/C(C)=C/C(=O)O (stereo not given)	none (no result: TSHR antagonist, Vif-A3F inh, Vif-APOBEC3G blk, PLK1 PBD inh)
Cc1cccc(N2CCN(C(=O)Cn3ncc4c5ccccc5n(C)c4c3=O)CC2)c1C	none (no result: TSHR antagonist, PLK1 PBD inh)
CC(c1ccccc1)N1C(=O)c2cccnc2C1=O (stereo not given)	none
Oc1ccccc1C(=S)N1CCN(C(=S)c2ccccc2O)CC1	PLK1 PBD inh 24µM
O=C(c1ccccc1F)N1CCN(c2cnn(-c3cccc(Cl)c3)c(=O)c2Cl)CC1	PLK1 PBD inh 27µM
N[C@@H](Cn1ccc(=O)c(O)c1)C(=O)O	none (no result: Vif-A3F inh, Vif-APOBEC3G blk, PLK1 PBD inh)
CNC(=O)/C(C#N)=C/c1ccc(-c2ccc(Cl)cc2)o1	none
N=c1nc(-c2ccccc2)n(-c2ccccc2)s1	VDR inhibitor 13µM (no result: TSHR antagonist, Vif-A3F inh, PLK1 PBD inh)
Cc1ccc(NC(=O)c2ccc(CSc3nccc(C)n3)cc2)cc1	none
CCN(CC)c1ccc2c(c1)oc(=O)c1c(Cl)cc(=O)oc12	Vif-A3F inh 25µM, VDR inhibitor inconclusive, Vif-APOBEC3G blk inconclusive
CCn1nnnc1SCC(=O)Nc1cc(OC)cc(OC)c1	PLK1 PBD inh 3.36µM
Oc1c(C(c2ccccc2Cl)N2CCCC2)ccc2cccnc12 (stereo not given)	Vif-A3F inh inconclusive, VDR inhibitor inconclusive, PLK1 PBD inh 7.52µM
CCOC(=O)c1nc(N)c(C(=O)OCC)[nH]1	PLK1 PBD inh 10.6µM
COc1ccc(-c2ccc(CCC(=O)O)n2NC(=O)c2ccc(O)cc2)cc1	none
c1ccc2c3c([nH]c2c1)[C@@H]1[C@H]2CC[C@H]([C@H]4CCCN[C@H]42)N1CC3	none (no result: TSHR antagonist, Vif-A3F inh, Vif-APOBEC3G blk, PLK1 PBD inh)
CCOC(=O)/C(C#N)=C/c1cc2cc(C)c(C)cc2nc1Cl	none
COc1cc(/C=C2/C(=O)NN(c3ccc(Cl)c(Cl)c3)C2=O)cc([N+](=O)[O-])c1O	VDR inhibitor 56µM, PLK1 PBD inh 12µM
Cn1cnc([N+](=O)[O-])c1S(=O)(=O)Oc1cccc2ccccc12	VDR inhibitor inconclusive, PLK1 PBD inh 8.4µM (no result: TSHR antagonist)
